In PubChem BioAssay AID589 (National Center for Advancing Translational Sciences (NCATS), 2007) one finds max dye-equivalent concentration data, which are given here for 68 molecules.

Each structure is given as a SMILES string. Screen size: about 59,000 compounds; about 6,200 (11%) were called active. About 9% were inconclusive and are not listed. No stated cut-off is given here; in the data, active means max dye-equivalent concentration above about 10 nM; inconclusive means mostly about 1.1 nM to 9.6 nM; inactive means weaker than that. The full list was thinned out, with actives kept by preference.

A short description of this experiment: qHTS Assay for Spectroscopic Profiling in 4-MU Spectral Region. The conditions noted are these: compound autofluorescence, 340/450 nm, 4-MU equivalents; hits give high values. In a few lines:
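Intrinsic fluorescence at 340/450 nm (ex/em) was read after 15 min at room temperature in pH 8.0, 100 mM Tris. Each compound concentration expressed as 4-MU-equivalent concentration from a six-point 4-MU standard series on each plate.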
In general terms: Quantitative high-throughput screening tests each substance at several concentrations.
As to `CCOC(=O)C1(C(F)(F)F)N=C(N(C)C)OC(N(C)C)=N1`, the max dye-equivalent concentration result is “inactive”.
For the molecule `CC(C)c1nnc(NC(=O)C2CCCN2S(=O)(=O)c2ccc(Cl)cc2)s1` (stereo not drawn), the max dye-equivalent concentration result was “inactive”.
To `Cc1nc2ccccc2c2oc(C(=O)NCC3CCCO3)cc12` (stereo not drawn) belongs 12 nM (active).
To `O=C(CN1CCOCC1)Nc1ccc(NC(=O)CN2CCOCC2)c(Cl)c1` belongs “inactive”; to `O=C(CCc1ccccc1)Nc1ccc(NC(=O)C2CC2)nc1`, “inactive”.
Regarding `CCn1c(=N)c(C(=O)NCCCOC)cc2c(=O)n3cccc(C)c3nc21`, the max dye-equivalent concentration is 12000 nM (active).
Take `Cc1cccn2c(=O)c3cc(C(=O)N4COCC4(C)C)n(C)c3nc12`: the max dye-equivalent concentration was 970 nM (active).
To `CCOc1ccc(N=C2SC(C(=O)O)CC(=O)N2C)cc1` (stereo not drawn) belongs “inactive”; to `CCC(=O)Nc1ccc(C(=O)Nc2ccc3c(c2)C(=O)N(CC2CCCO2)C3=O)cc1` (stereo not drawn), 120 nM (active).
Next, `Cc1cccc2cc(C#N)c(N3CCCC3)nc12`: 42 nM (active); `COc1cccc(Cn2c(=O)c(-c3ccccc3)nc3cnc(OC)nc32)c1`: “inactive”.
Turning to `COC(=O)c1cn(CC(=O)NCc2cccs2)c2ccccc12`, the max dye-equivalent concentration result was “inactive”.
To `CCC(=O)Nc1cccc(NC(=O)c2cccnc2)c1` belongs “inactive”; to `COc1cccc2cc(C(C)N(CCCN3CCOCC3)C(=O)Nc3ccc(Cl)cc3)oc12` (stereo not drawn), “inactive”; to `CCOC(=O)c1sc2nc(CSCC(=O)OCc3ccc(C(=O)OC)o3)[nH]c(=O)c2c1C`, “inactive”.
To `CCOC(=O)c1sc(N(Cc2ccccc2)C(=O)CN2C(=O)CN(C)C2=O)nc1C` belongs “inactive”; to `O=C(Nc1ccc(Cl)cc1)c1ccsn1`, “inactive”.
As for `C=CCOc1ccc(/C=N/n2cncn2)cc1OC`, the max dye-equivalent concentration entry is “inactive”.
To `CC(=O)Cc1nsc(NC(=O)c2ccc(COc3ccc(C)cc3)o2)n1` belongs “inactive”; to `COc1cc(Cl)cc(C2NC(=O)NC(C)=C2C(=O)NCc2ccccc2)c1O` (stereo not drawn), “inactive”.
`COc1ccc2c(CC(=O)Nc3nnc(C4CC4)s3)coc2c1`: the max dye-equivalent concentration is 11 nM (active).
Next, `Cc1cccc(NC(=O)C2CCCN2S(=O)(=O)c2ccc(F)cc2)c1C` (stereo not drawn): “inactive”; `O=C(c1cccnc1NCc1ccccc1)N1CCOCC1`: “inactive”.
For `CSCCC(NS(=O)(=O)/C=C/c1ccccc1)C(=O)N1CCC(C)CC1` (stereo not drawn), the max dye-equivalent concentration result is “inactive”.
Next, `Cc1ccc(C(=O)CSc2nnc(Cn3nnc4ccccc43)n2C)cc1`: “inactive”; `Cn1cc(-c2nc3cnc(N4CCNCC4)nc3n(CCC#N)c2=O)c2ccccc21`: “inactive”.
To `CCOc1ccc2nc(NC(=O)CSc3nc4c(c(=O)n(C)c(=O)n4C)n3CC)sc2c1` belongs “inactive”; to `Cn1c(=O)c2c(ncn2CC(=O)N2CCN(c3ccccc3)CC2)n(C)c1=O`, “inactive”; to `Cc1cccn2c(=O)c3cc(C(=O)NCc4ccccn4)n(C)c3nc12`, 190 nM (active).
To `CCc1ccc(NC(=O)CSc2nnc(-c3cnccn3)n2Cc2ccco2)cc1` belongs “inactive”; to `O=C(O)CCC(=O)N(Cc1cccs1)Cc1cccs1`, “inactive”.
With `Cc1ccc(-c2noc(CCC(N)=O)n2)cc1`, the max dye-equivalent concentration result is “inactive”.
To `Cc1nc2ccccc2cc1O` belongs 2300 nM (active); to `O=C(O)C1CCN(S(=O)(=O)N2CCOCC2)CC1`, “inactive”; to `Cc1oc2nc(SCC(=O)NCc3cccnc3)nc(N)c2c1C`, “inactive”.
`CCCNS(=O)(=O)c1ccc2c(c1)CCCN2C(C)=O`: the max dye-equivalent concentration result is “inactive”.
Next, `O=C(Nc1ccc2c(c1)OCCO2)c1ccncc1`: “inactive”; `Cc1cc(N2CCCCC2)nc2ccc(Cc3ccc4nc(N5CCCCC5)cc(C)c4c3)cc12`: 45 nM (active); `CCCCOC(=O)NCN1C(=O)C2C3C=CC(C3)C2C1=O` (stereo not drawn): “inactive”.
Next, `CC(=O)OC(C(=O)NC1CCCCC1)c1ccccc1` (stereo not drawn): “inactive”; `CC(NCCO)C(=O)C12CC3CC(CC(C3)C1)C2` (stereo not drawn): 36 nM (active).
Regarding `CCCCn1nnnc1NCc1cc(OC)c(OC)c(OC)c1`, the max dye-equivalent concentration result is “inactive”.
Regarding `Cc1ccc2c(c1)c1ncn(CCC3=CCCCC3)c(=O)c1n2C`, the max dye-equivalent concentration was 38 nM (active).
On to `O=C(Nc1ccc(Oc2ccccc2)cc1)c1ccco1`, for which the max dye-equivalent concentration result is “inactive”.
In the case of `c1ccc(CCn2nnnc2CN2CCN(C3CCCC3)CC2)cc1`, the max dye-equivalent concentration entry was “inactive”.
As for `CCOCC(=O)Nc1sc2c(c1C(=O)OCC)CCCC2`, the max dye-equivalent concentration result is “inactive”.
To `O=c1c(-c2ccc3c(c2)OCCO3)c(C(F)(F)F)oc2cc(O)cc(O)c12` belongs “inactive”; to `CCOc1ccccc1NC(=O)Nc1cc(OC)ccc1OC`, “inactive”; to `Cc1nc(NC(CC(C)C)C(=O)O)c2nc(C)oc2n1` (stereo not drawn), “inactive”.
Consider `Cc1cccc(CNc2ccnc(-c3cccnc3)n2)c1`, for which the max dye-equivalent concentration entry was “inactive”.
To `O=C(CS(=O)(=O)Cc1ccccc1)NCC1CCCO1` (stereo not drawn) belongs “inactive”.
Turning to `COc1cc(OC)c(C(=O)NC2CC(C)(C)NC(C)(C)C2)cc1OC`, the max dye-equivalent concentration entry was “inactive”.
Take `Cc1ccc(-n2ncc3c(N4CCN(c5ccc(F)cc5)CC4)ncnc32)c(C)c1`: the max dye-equivalent concentration result was “inactive”.
Turning to `COC(=O)N1CCC[C@@]2(CCN(C(=O)NC(C)C)C2)C1`, the max dye-equivalent concentration entry is “inactive”.
Next, `Cc1ccc(S(=O)(=O)N2CCC(C(=O)N[C@@H](C)C(=O)NCCc3ccccc3)CC2)cc1`: “inactive”; `Cc1ccc2cccc(S(=O)(=O)N3CCN(c4ccccc4F)CC3)c2n1`: “inactive”; `N#Cc1ccc(COC(=O)Cn2nnc(-c3ccccc3)n2)cc1`: “inactive”.
Consider `Cc1ccc2nc(NC3=NCN(CCc4ccccc4)CN3)nc(C)c2c1`, for which the max dye-equivalent concentration result was “inactive”.
Take `CC1(C)Cc2c(C#N)c(SCc3nc4ccccc4[nH]3)nc(N3CCOCC3)c2CO1`: the max dye-equivalent concentration was 28 nM (active).
`O=C(c1cccc(F)c1)N1CCC2(CCCN(Cc3ccncc3)C2)CC1`: the max dye-equivalent concentration result was “inactive”.
Next, `O=C(c1ccccc1)c1ccc(OC(=O)N2CCCC2)cc1`: “inactive”; `CCC1=C(C(=O)OC)C(c2cc(OC)ccc2OC)C(C#N)=C(N)O1` (stereo not drawn): “inactive”; `Cc1nc2nc(CSc3nc4ccccc4s3)cc(=O)n2[nH]1`: “inactive”.
Next, `COC(=O)c1cc(NC(=O)CN2CCC(C(N)=O)(N3CCCCC3)CC2)cc(C(=O)OC)c1`: “inactive”.
Next, `COc1ccc2oc(C)c(NC(C)=O)c2c1`: “inactive”; `COc1ccc2[nH]c(=O)c(-c3noc(-c4ccc(F)cc4)n3)cc2c1`: 12 nM (active); `c1cnn(-c2cc(N3CCOCC3)ncn2)c1`: “inactive”.
Regarding `COC(=O)Cc1csc(Nc2c(C)n(C)n(-c3ccccc3)c2=O)n1`, the max dye-equivalent concentration result was “inactive”.
